# From the supplement of paper PMC10811239
# Legend:
# Test in all cases: bioluminescence (viable cell) signal fold change after vs before treatment, normalised to DMSO (ratio); higher = more tumour cell growth / less inhibition
# Settings in all cases: 10 µM; treatment time 6 days
# [1] = system: LEGO organoid PT (PTEN-/-; TP53-/-)
# Method: (§1)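 Luc2-labelled iPSC-derived glioblastoma-like organoids (LEGOs, genotypes PT = PTEN-/-;TP53-/-, PTCC = plus CDKN2A/B-/-, PTN = plus NF1-/-) were treated with 10 uM drug for 6 days (applied every other day) at 37 C. Bioluminescence imaging was done before treatment and 2 days after the last dose. BLI signals were normalised to the DMSO control on the same day and then to the pre-treatment signal (N=3).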
# [2] = system: LEGO organoid PTCC (PTEN-/-; TP53-/-; CDKN2A-/-; CDKN2B-/-)
# Method: as §1
# [3] = system: LEGO organoid PTN (PTEN-/-; TP53-/-; NF1-/-)
# Method: as §1
Structure (SMILES),bioluminescence [1],bioluminescence [2],bioluminescence [3]
CNS(=O)(=O)CCc1ccc2[nH]cc(C3CCN(C)CC3)c2c1.Cl [Naratriptan hydrochloride],0.774,0.859,1.2
CCN(CC)CCNC(=O)c1c(C)[nH]c(/C=C2\C(=O)Nc3ccc(F)cc32)c1C [Sunitinib],0.391,0.536,0.687
NC(=O)c1cnccn1 [Pyrazinamide],0.603,1.24,1.72
O=C(O)Cc1ccccc1Nc1c(Cl)cccc1Cl [Diclofenac],1.11,1.13,1.13
Cc1cn([C@H]2C[C@H](N=[N+]=[N-])[C@@H](CO)O2)c(=O)[nH]c1=O [Zidovudine],5.37,1.35,3.76
Oc1c(I)cc(Cl)c2cccnc12 [Clioquinol],0.859,1.47,2.47
Cl.O.O=C1Cc2cc(CCN3CCN(c4nsc5ccccc45)CC3)c(Cl)cc2N1 [Ziprasidone hydrochloride monohydrate],0.909,1.05,0.716
O=c1[nH]c(=O)n(C2CCCO2)cc1F (stereo unspecified) [Tegafur],1.04,1.14,0.727
N[C@H]1CONC1=O [L-Cycloserine],0.758,1.26,0.884
CN(C)C(=N)NC(=N)N [Metformin],0.733,1.89,2.37
C#Cc1cccc(Nc2ncnc3cc(OCCOC)c(OCCOC)cc23)c1 [Erlotinib],0.504,4.27,1.82
COCCOC(=O)C1=C(C)NC(C)=C(C(=O)OC(C)C)C1c1cccc([N+](=O)[O-])c1 (stereo unspecified) [Nimodipine],1.49,1.61,1.19
